Measurements taken from PubChem BioAssay (NCATS).
Values joined by “and” are separate entries in the source; they are usually repeats but may differ in a detail not shown here. Equal values may be shown once. Inconclusive results are not listed. Active and inactive are the calls of the source. The call rests on the fitted dose curve.

Test: qHTS Assay for Lipid Storage Modulators (AID 1519); on activity change, negative = inhibition: on the % scale 0 is the no-effect control and ±100 the full control effect
Settings: Drosophila S3 cells, BODIPY lipid droplet/cell ratio, laser cytometry, cells loaded with oleic acid
Description: NIH Molecular Libraries Probe Production Centers Network [MLPCN]
NIH Chemical Genomics Center [NCGC]
Assay Submitter (PI): Beller, Mathias; Max-Planck-Institut fur Biophysikalische Chemie
NCGC Assay Overview: Storing lipids as a reservoir for energy or the anabolism of elementary metabolites is a common feature of probably all cells and is conserved from bacteria to humans. The universal cellular lipid storage organelle is the so-called lipid storage droplet (LD). Although ubiquitous, LDs share a simple structure composed of a hydrophobic core that harbors the storage lipids, which is shielded by a droplet-specific phospholipid monolayer to which proteins are attached. The current model of LD biogenesis involves an incorporation of the lipid core into the membrane leaflets of the endoplasmic reticulum (ER) followed by a subsequent budding-like maturation of a LD, which ultimately pinches off. Once released, LD volume can increase by localized lipogenesis or fusion of existing droplets. Storage lipids are re-mobilized enzymatically by lipase activity. Lipase regulation in the adipocyte is heavily studied and involves multiple components including catecholamine signaling, the LD-associated proteins Perilipin and comparative gene identification-58 (CGI-58) and at least two lipases named hormone sensitive lipase (HSL) and adipocyte triglyceride lipase (ATGL). LD regulation outside of the adipocyte is poorly understood and only few components are known. However, there is an urgent need to learn more about ectopic fat depots as mislocalized storage of lipids, for example in the liver or muscle, is an eminent health problem associated with insulin resistance or the metabolic syndrome. We developed a laser-scanning cytometer assay to enable 1,536-well screening and combined the results of the small molecules screen with an RNAi database based on lipid storage.
NCGC Assay Protocol Summary:
We dispensed 4 uL of cells at 1.25 x 10^6 cells/mL into LoBase Aurora COC 1,536-well plates (black walled, clear bottom) with a bottle-valve solenoid-based dispenser (Aurora) to obtain 5,000 cells/well. Triacsin C (Sigma-Aldrich T-4540), an inhibitor of long-chain fatty acyl CoA synthetase that blocks synthesis of triglycerides, was used as a positive control for lipid under-storage. A total of 23 nL of compound solution of different concentrations were transferred to the assay plates using a Kalypsys pin tool equipped with a 1,536-pin array containing 10-nL slotted pins (FP1S10, 0.457-mm diameter, 50.8 mm long; V&P Scientific). One microliter of oleic acid (400 uM) was added, and the plate was lidded with stainless steel rubber gasket lined lids containing pinholes. […] Fluorescence was detected by excitation of the fluorophores with a 488-nm laser on an Acumen Explorer (TTP Lab Tech). The total intensity in channel 1 (500-530 nm) reflected lipid droplet accumulation. […] The ratio of the total intensity in PMT channel 1 over total intensity of channel 3 was also calculated. Percent activity was computed relative to an internal control (100% inhibited lipid droplet deposition due to the presence of 20 uM Triacsin C), which was added to 32 wells/plate.

[1] = measured here: cell count channel max response
[2] = measured here: lipid channel max response

Row | SMILES | activity change, negative = inhibition (at 25.7 µM (top of the series)) | activity change, negative = inhibition (at 57.5 µM (top of the series)) | max response [1] | max response [2]
1 | CN(C)CCCN1c2ccccc2CCc2ccccc21 | -3.67% (inactive) | -1.66% (inactive) and 1.56% (inactive) | -3.16% and 7.78% and 14.5% | -7.45% and 10.3% and 14.3%
2 | CCCCOC(=O)c1ccc(O)cc1 | -2.55% (inactive) |  | -1.21% | -4.1%
3 | CCN(CC)CCOC(=O)C1(C2CCCCC2)CCCCC1 | -3.18% (inactive) | 4.04% (inactive) and 0.569% (inactive) | 0.165% and 5.59% and 10.8% | -2.15% and 9.9% and 9.37%
4 | O=C(CCCN1CCN(c2ccccn2)CC1)c1ccc(F)cc1 | 0.351% (inactive) | 15.3% (inactive) | -7.79% and 5.38% | -10.2% and 27.2%
5 | CN(C)CCCN1c2ccccc2Sc2ccc(Cl)cc21 | -3.35% (inactive) | 10.9% (inactive) | -15.1% and 7.95% | -17.6% and 24.6%
6 | CCCCCCCCCCCCCCCCCCOCC(O)CO (stereo not given) |  | 4.1% (inactive) | 15.6% | 19.9%
7 | O=c1cc(CO)occ1O |  | 0.978% (inactive) | 23.1% | 26.9%
8 | CC(C(O)c1ccc(O)cc1)N1CCC(Cc2ccccc2)CC1 (stereo not given) |  | 3.33% (inactive) | 9.6% | 16%
9 | CCN(CC)CCCC(C)Nc1c2ccc(Cl)cc2nc2ccc(OC)cc12 (stereo not given) |  | 9.16% (inactive) and 1.41% (inactive) | 2.35% and -26.6% | 14.1% and -23.7%
10 | OC[C@H]1O[C@@H](O[C@@H]2[C@@H](CO)O[C@](O)(CO)[C@H]2O)[C@H](O)[C@@H](O)[C@H]1O |  | -5.86% (inactive) | -20.2% | -24.3%
11 | O=c1cc[nH]c(=S)[nH]1 |  | 7.12% (inactive) | 11.5% | 29.2%
12 | CSc1ccc2c(c1)C(N1CCN(C)CC1)Cc1ccccc1S2 (stereo not given) |  | 1.28% (inactive) and 0.609% (inactive) | 9.1% and -20.8% | 12.4% and -19.6%
